The full ranking holds about 39,000 sequences; the median of “fluorescence intensity (a.u.)” is about 4,300, and the highest 2% start at about 39,000. The entries come from a sample that favours the highest values as a whole.
molecular target: T1, OsSMF1 (Oryza sativa, UniProt Q6ZLB0 1-436); experiment: protein-binding microarray (RPBM); PBS, 2% BSA, 51.3 ng/ul salmon testes DNA, 50 uM zinc acetate, 200 nM TF, 25 C, 1 h; high values mean tight binding; conditions: protein: recombinant; tags: N-terminal polyhistidine and DsRed monomer fusion (pET32a); chain copies: 2; label: CyDye5-dUTP incorporated in the synthesized complementary strand; 3' TTTTT single-stranded linker to array surface; dsDNA, one strand shown
T1 sequence: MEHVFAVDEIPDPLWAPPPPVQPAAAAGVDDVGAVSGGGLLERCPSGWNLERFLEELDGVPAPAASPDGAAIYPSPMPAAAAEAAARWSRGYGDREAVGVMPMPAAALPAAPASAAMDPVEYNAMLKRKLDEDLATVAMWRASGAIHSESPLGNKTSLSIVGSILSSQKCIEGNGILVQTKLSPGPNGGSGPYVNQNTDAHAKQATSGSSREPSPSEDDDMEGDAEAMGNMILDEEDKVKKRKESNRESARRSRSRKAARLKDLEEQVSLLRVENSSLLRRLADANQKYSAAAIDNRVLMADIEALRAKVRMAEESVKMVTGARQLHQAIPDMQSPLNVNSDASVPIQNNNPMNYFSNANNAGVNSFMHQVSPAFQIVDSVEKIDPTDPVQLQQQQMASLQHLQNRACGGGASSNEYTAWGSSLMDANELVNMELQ
How it was run: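 Ni–NTA purification followed expression in E. coli BL21-CodonPlus of transcription factors fused N-terminally to a polyhistidine tag and DsRed. At 200 nM in PBS with 2% BSA, salmon testes DNA and 50 µM zinc acetate, the protein was incubated for 1 h at 25 °C with a custom Agilent array that had been primer-extended with Cy5-dUTP and blocked with 2% BSA. After washing, the array was read on an Axon 4000B scanner. The binding signal is per-feature fluorescence intensity in arbitrary units.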

Row | Sequence | binding signal
1 | CGGCCTATAAGTACTCCATCCCGCCGGCCGGCCGGTGACTCGGAGTCACCTAGTGCAG | 3370 fluorescence intensity (a.u.)
2 | CTCCTGCCCACCAATCTTGCGGCGGAAAACAAGGCGTGATCGGAGTCACCTAGTGCAG | 4000 fluorescence intensity (a.u.)
3 | CGTCGATGGCGTGCGTGAGAGCCTCCACGCCTTGCTGCCGCGGAGTCACCTAGTGCAG | 4660 fluorescence intensity (a.u.)
4 | GATGTACTCGAGTATCTTCCCCTTCCTAGTTCCTTCCCTTCGGAGTCACCTAGTGCAG | 13900 fluorescence intensity (a.u.)
5 | AAACACACTGACACGCATTCGGCCCGTTCCCTCGATGCGTCGGAGTCACCTAGTGCAG | 5340 fluorescence intensity (a.u.)
6 | TCGATTGGGGATTGGGGATTGGGGATCAGGAGGGATGGGGCGGAGTCACCTAGTGCAG | 4350 fluorescence intensity (a.u.)
7 | TCCTTTCGTTATCTGTACGGCAGTGACGTCCACGACTCGACGGAGTCACCTAGTGCAG | 4340 fluorescence intensity (a.u.)
8 | CGAGCCCACTCGAGGTGACTCACCTTGTTCCTCCACCAGTCGGAGTCACCTAGTGCAG | 18500 fluorescence intensity (a.u.)
9 | ATTCATATATATATATACACACACACTTACTTTGTATATGCGGAGTCACCTAGTGCAG | 3190 fluorescence intensity (a.u.)
10 | ATAATGAACAATTTCTTTCCAAGCTACATGTAGACCAGAGCGGAGTCACCTAGTGCAG | 40100 fluorescence intensity (a.u.)
11 | TATGCCAAAGAGAAGCCTCGTCAGCCATCCCTTTGGCCACCGGAGTCACCTAGTGCAG | 7800 fluorescence intensity (a.u.)
12 | TGGCACATTCTCATCGTATTTTCTTGTTGCTCTATGTATGCGGAGTCACCTAGTGCAG | 3180 fluorescence intensity (a.u.)
13 | GTGTGGGGATAAACAGAGGTAGAGACATGTGTCAGATGACCGGAGTCACCTAGTGCAG | 3150 fluorescence intensity (a.u.)
14 | GAGCAGTAATGCGTGTGCGGCGATTGGCACGTGCATGGTGCGGAGTCACCTAGTGCAG | 3780 fluorescence intensity (a.u.)
15 | GTTTGCGAGGAATAGCGGGAACGATCCGCGCCACCACGAACGGAGTCACCTAGTGCAG | 18000 fluorescence intensity (a.u.)
16 | AGATTTTGGGTGTGTTTGGTTGCTTGCATTGTTTTAGTCTCGGAGTCACCTAGTGCAG | 3300 fluorescence intensity (a.u.)
17 | TTCTTTCGTTAGTTCACCAAAGATGGGCATTTTACTAAGACGGAGTCACCTAGTGCAG | 65000 fluorescence intensity (a.u.)
18 | CTCACTCGCTTGCGCTTCACCTCGCGGCATCGACTTCCTACGGAGTCACCTAGTGCAG | 3630 fluorescence intensity (a.u.)
19 | GGCGGCCACGGGCTCCGGCGGAGGGCGGCGTGGTGGCGGCCGGAGTCACCTAGTGCAG | 14400 fluorescence intensity (a.u.)
20 | ACACTGTTCACCATGATCCACGTATATATGTGACGAAAATCGGAGTCACCTAGTGCAG | 4560 fluorescence intensity (a.u.)
21 | AGAGGCATGGGAGTCATGTTCAGGGTGATGGGAGATGGAGCGGAGTCACCTAGTGCAG | 3260 fluorescence intensity (a.u.)
22 | CACAACTACGTAGACGGGCGTTTGCGGCCGAAAATTTGACCGGAGTCACCTAGTGCAG | 3730 fluorescence intensity (a.u.)

Row | Sequence | binding signal
23 | CACGTGTTTTCTCGATGTCCACGTGGTGATGTGGAATTGTCGGAGTCACCTAGTGCAG | 14800 fluorescence intensity (a.u.)
24 | GGTCTTGGTAGCCACCGTGTACGGCCTCTGCGGCATGCAGCGGAGTCACCTAGTGCAG | 3770 fluorescence intensity (a.u.)
25 | GGCCGCTGATCTACGTGGCGGCAGTTCGGTACAGGTGGTGCGGAGTCACCTAGTGCAG | 10500 fluorescence intensity (a.u.)
26 | CATAGTTGACTTCCAAGGCAAGACAGATGAGATATGCATTCGGAGTCACCTAGTGCAG | 45500 fluorescence intensity (a.u.)
27 | TTACAGGATTATATATCATGTTTATCTATTCGTCTTACTACGGAGTCACCTAGTGCAG | 39500 fluorescence intensity (a.u.)
28 | AATTATAAAATCCAGAAAATAAACTAAGAACTGAAAACTACGGAGTCACCTAGTGCAG | 5060 fluorescence intensity (a.u.)
29 | GAGACCGTTCTGAATTTCTGAGACTGATACATATTTGATGCGGAGTCACCTAGTGCAG | 40300 fluorescence intensity (a.u.)
30 | ATCTAGACACGCGCGCGCGCGCGCACATATATATATATATCGGAGTCACCTAGTGCAG | 42600 fluorescence intensity (a.u.)
31 | ACAGGAATATCTCTTCGAGGGATTAAAATTCACTCCCACTCGGAGTCACCTAGTGCAG | 50800 fluorescence intensity (a.u.)
32 | AACCACCCTCCGCCGCCGCCGCCGCTCGCCGTAGTCACCTCGGAGTCACCTAGTGCAG | 3180 fluorescence intensity (a.u.)
33 | TTTGCCACTGTCCTACTAGATCTTGGTCTTATTTGAGAAGCGGAGTCACCTAGTGCAG | 3550 fluorescence intensity (a.u.)
34 | GGAAGCGCCAGCCAGCGCTCGCCGTTGTCACCTGTCACACCGGAGTCACCTAGTGCAG | 3480 fluorescence intensity (a.u.)
35 | TTAGTGTCTGCATTGGATATGAGTCACGGGTTCTTGGTTACGGAGTCACCTAGTGCAG | 12600 fluorescence intensity (a.u.)
36 | TTTAATGATCTTATAAATTGTAATGCTGATAGGTGGTTATCGGAGTCACCTAGTGCAG | 3590 fluorescence intensity (a.u.)
37 | ATTAAGCCCTCAATCGGCACAGGCGAGGAGTTCTCATCACCGGAGTCACCTAGTGCAG | 12000 fluorescence intensity (a.u.)
38 | AAACTTTATGTATAGAAATAATATATATATATATATATATCGGAGTCACCTAGTGCAG | 29000 fluorescence intensity (a.u.)
39 | CACCCGCGTGTATGCCAGCTAGGCTTGGCTCCGACGTGGACGGAGTCACCTAGTGCAG | 4790 fluorescence intensity (a.u.)
40 | TCCCTTGACGGTTTTGGCTGACGTGGCGCCTAGGTGGCTACGGAGTCACCTAGTGCAG | 30000 fluorescence intensity (a.u.)
41 | AAAGTTTCATGCCTGAGATGTTATGTTACGTGTCTATCCACGGAGTCACCTAGTGCAG | 7680 fluorescence intensity (a.u.)
42 | GAATCCATCGACACGTTTCTTTCGTCAGAACAGTGTCCGTCGGAGTCACCTAGTGCAG | 3420 fluorescence intensity (a.u.)
43 | GCCAGGCGACGCGACGAGTCAGCTCAGCTCGCGCCCGCGGCGGAGTCACCTAGTGCAG | 3700 fluorescence intensity (a.u.)

Reference: paper PMC7819943, “Rice protein-binding microarrays: a tool to detect cis-acting elements near promoter regions in rice”
